Screening results: PubChem, Sanford-Burnham Center for Chemical Genomics
CYP2C9 activ = human CYP2C9 activators, primary screen, biochemical, luminescence; recombinant CYP2C9, luciferin-H conversion; active compounds read high; factor 1 = untreated enzyme, 0 = blocked; activation factor at 5 µM; 1.4% of 96,000 active; AID 1024, 2008;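 active means activation factor of 2 or more for CYP2C9 at a 5 µM dose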;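 further: 0 = sulfaphenazole-blocked wells and 1 = vehicle-only wells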
PTK2B oligo ant = antagonists of Pyk2 self-association, primary screen, Q293 cells, FERM NanoBiT luminescence, HTS; 0.83% of 99,000 active; active compounds read low; z-score (the deposit names both 25 µM and 10 µM); Protein-tyrosine kinase 2-beta (Homo sapiens), Q14289;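 active means Z-score of -3 or lower, scaled per plate to the spread of control and sample wells; inactive means z-score above -3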;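 further: negative z-score means lost luminescence so less FERM oligomerization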
Target sequence (Q14289 whole entry, looked up): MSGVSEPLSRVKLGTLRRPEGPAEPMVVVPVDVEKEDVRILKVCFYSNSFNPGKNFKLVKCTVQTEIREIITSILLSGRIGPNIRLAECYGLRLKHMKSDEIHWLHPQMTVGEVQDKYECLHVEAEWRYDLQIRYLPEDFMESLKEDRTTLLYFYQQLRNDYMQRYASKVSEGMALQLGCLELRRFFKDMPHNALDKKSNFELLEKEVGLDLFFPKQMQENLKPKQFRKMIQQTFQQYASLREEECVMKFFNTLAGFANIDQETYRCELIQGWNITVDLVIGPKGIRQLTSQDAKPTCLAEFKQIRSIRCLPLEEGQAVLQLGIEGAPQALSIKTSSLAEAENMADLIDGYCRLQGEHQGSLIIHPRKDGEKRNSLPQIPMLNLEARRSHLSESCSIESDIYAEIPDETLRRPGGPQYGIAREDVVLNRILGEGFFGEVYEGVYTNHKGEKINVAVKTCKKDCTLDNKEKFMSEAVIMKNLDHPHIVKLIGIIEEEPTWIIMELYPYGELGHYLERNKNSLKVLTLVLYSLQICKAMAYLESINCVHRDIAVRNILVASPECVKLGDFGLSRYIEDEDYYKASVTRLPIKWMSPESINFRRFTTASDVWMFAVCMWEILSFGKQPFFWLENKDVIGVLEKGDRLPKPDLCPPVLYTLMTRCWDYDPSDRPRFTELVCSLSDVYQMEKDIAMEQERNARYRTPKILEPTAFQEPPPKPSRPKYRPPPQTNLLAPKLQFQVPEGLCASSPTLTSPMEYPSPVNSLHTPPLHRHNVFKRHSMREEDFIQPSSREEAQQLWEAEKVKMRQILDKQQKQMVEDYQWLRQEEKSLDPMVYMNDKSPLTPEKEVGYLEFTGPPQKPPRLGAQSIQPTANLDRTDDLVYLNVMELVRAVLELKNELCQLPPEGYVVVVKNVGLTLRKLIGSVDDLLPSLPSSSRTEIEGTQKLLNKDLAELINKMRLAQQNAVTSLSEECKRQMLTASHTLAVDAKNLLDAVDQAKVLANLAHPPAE
CYP2C19 activ = human CYP2C19 activators, primary screen, biochemical, luminescence | Cytochrome P450 2C19 (Homo sapiens), P33261 | 96,000 tested, under 10 active | activation factor at 5 µM | recombinant CYP2C19, luciferin-H EGE luminescence; active compounds read high; 0 = fully inhibited enzyme, 1 = untreated enzyme;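 active means activation factor of at least 2 at 5 µM in the primary screen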;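 further: 0 = wells with 2.5 mM tranylcypromine and 1 = vehicle-only wells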
CYP2C9 inh = blockers of cytochrome P450 2C9 activity – biochemical, luminescence, ADME assay, primary screen; AID 777, 2007; 20% of 96,000 active; inhibition, % at 5 µM; CYP2C9 Supersomes, luciferin-H conversion;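 active means blocking of liver enzyme CYP2C9 beyond about 50% at 5 µM, limit read from the data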
CYP2C19 inh = blockers of cytochrome P450 2C19 activity – biochemical, luminescence, ADME assay, primary screen | inhibition, % at 5 µM | AID 778, 2007 | CYP2C19 Supersomes, luciferin-H EGE luminescence, 30 min | 21% of 96,000 active | P33261;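 active means CYP2C19 inhibition above a set limit at 5 µM in the primary screen, cut at about 50% in these data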;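 further: plate controls were negative control wells for no effect and 2.5 mM tranylcypromine positive control for full effect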
Starred values were filed as active, the others as inactive; . = no result given. An excerpt weighted towards active compounds, which were near 28% of everything screened.

SMILES	CYP2C9 activ	PTK2B oligo ant	CYP2C19 activ	CYP2C9 inh	CYP2C19 inh
O=C(CSc1nnnn1-c1cccc2ccccc12)Nc1ccc(N2CCOCC2)c(Cl)c1	1.9	-3.3*	1.1	-88	-5
O=c1[nH]c2cc(Cl)cc(Cl)c2[nH]c1=O	0.9	-0.13	0.9	8	6
CCc1nnc(NC(=O)CSc2nnc(C3CCCCC3)n2-c2ccccc2)s1	0.8	-1.3	0.7	20	26
CCOC(=O)c1nnn(-c2nonc2N)c1-c1ccc(OC)cc1	0.2	-0.52	0	80*	98*
CC(C)(C)C(=O)C(Cc1ccccc1Cl)n1cncn1 (stereo not drawn)	0.9	-0.01	0.4	12	60*
Cc1cc(=O)n2nc(N3CCCC3C(=O)NCCCN3CCCCC3)sc2n1 (stereo not drawn)	1.2	0.35	1.2	-19	-18
CCOc1c(Cl)cc(C2NC(=O)NC(C)=C2C(=O)NCc2ccccc2)cc1OC (stereo not drawn)	0.8	0.39	1	19	5
CCN(CC)C(=O)CSc1nc2nc(C)cc(C)c2c(=O)[nH]1	0.8	-0.02	1.2	16	-16
O=S1(=O)N=C2CCCCCN2C(c2ccncc2)N1 (stereo not drawn)	1.1	-0.08	1	-13	-4
CCC(C)C(Nc1ccc(C(=O)OC)cc1[N+](=O)[O-])C(=O)OC (stereo not drawn)	.	-0.82	.	.	.
Cc1ccc(C(=O)CC2(O)C(=O)N(C)c3ccc(Br)cc32)c(C)c1 (stereo not drawn)	0.4	.	0.4	55*	62*
CNC(=O)C1=C(C)Nc2nc3ccccc3n2C1c1cccc(OC)c1 (stereo not drawn)	1	.	0.8	-4	18
Cc1ccccc1OCCCC(=O)Nc1ccccc1C(F)(F)F	2.2*	-0.37	0.7	-122	32
Cc1cc(C(=O)NCCCOC(C)C)c2ccccc2n1	1	0.04	0.8	-1	17
Cc1cc(OCc2nc(-c3cccs3)no2)cc(C)c1Cl	0.5	.	0.5	48	50*
Cc1ccc(N=C2C(=S)N(c3ccc(C)cc3)C(=N)N2/N=C/c2ccc(Cl)cc2)cc1	.	0.17	.	.	.
CCC1(CC)NC(=O)NC1=O	1.1	1.5	1.1	-7	-13
COC(=O)c1c(Cl)c2n3ccccc3c(C)c(-c3ccccc3)c-2c1C(=O)OC	.	-0.58	.	.	.
Cc1cc(Cl)cc(Cl)c1OCCOc1cccc2cccnc12	1.9	0.6	0.6	-85	40
CSCCC(CO)NC(=O)OCc1ccccc1 (stereo not drawn)	1	0.17	0.6	1	44
O=C(CSc1nnc2scc(-c3ccccc3)n12)NCc1ccc2c(c1)OCO2	0.9	0.67	0.3	12	68*
CCN1CCN(Cc2ccc(NC(=O)Nc3ccccc3OC)cc2)CC1	0.9	.	1.1	6	-6
Cc1ccc(CCNc2ccc3ccccc3c2)cn1	.	-0.69	.	.	.
CC1CCN(C(=O)COC(=O)c2cc(Cl)cc(Cl)c2N)CC1	2.3*	0.16	0.5	-133	46
CCCCNC(=O)CSc1cc(=O)n(C)c2ccccc12	1	-0.51	0.9	-4	9
SMILES	CYP2C9 activ	PTK2B oligo ant	CYP2C19 activ	CYP2C9 inh	CYP2C19 inh
CCCn1nnc(NC(=O)COc2ccc(C3CCCCC3)cc2)n1	0.1	-0.67	0.4	89*	62*
Cc1cc(C)n2nc(SC3CCCCN(C(=O)c4ccc(F)cc4)C3=O)nc2n1 (stereo not drawn)	0.9	-0.09	1	8	-2
Cn1c(C(=O)NCCCN2CCOCC2)cc2c(=O)n(C)c3ccccc3c21	0.9	.	0.9	6	14
Fc1ccccc1NC(=S)NCCc1ccccc1	0.7	1.2	0.2	27	80*
COc1cc(Cl)c(S(=O)(=O)N2CCOCC2)cc1Cl	2.7*	-0.24	0.7	-170	29
Cc1nc2ccccc2c(=O)n1N	0	-0.27	0.2	97*	77*
CCNC(=S)N1CCC(c2nc3ccccc3s2)CC1	0.6	-0.55	0.2	39	84*
O=C(c1ccco1)N1CCN(C/C=C/c2ccccc2)CC1	1	0.63	0.9	3	13
Cc1onc(-c2ccccc2Cl)c1C(=O)Nc1ccc(F)c(F)c1	0.3	-0.84	0.1	70*	90*
Cc1ccc(Sc2nc(C)cc(C)c2S(C)(=O)=O)cc1	0.4	-1.2	0.5	64*	47
Cn1cnnc1SC(C(=O)Nc1cc(Cl)cc(Cl)c1)c1ccccc1 (stereo not drawn)	0.8	-0.63	1.1	18	-12
CN(C(=O)CSc1nnc(-c2ccco2)o1)C1CCCCC1	1.1	0.34	1	-9	2
CC(C)(C)C(=O)Nc1cc(C(F)(F)F)ccc1N1CCOCC1	.	0.83	.	.	.
O=C(CCCC(=O)N(CC(=O)NC1CCCC1)Cc1ccc2c(c1)OCO2)Nc1ccccn1	0.4	1.1	0.4	60*	60*
COC(=O)C(CC(C)C)NC(=O)CSc1nc(-c2ccccc2)c(C#N)c(=O)[nH]1 (stereo not drawn)	0.1	-0.74	0.3	88*	65*
Cc1cc(C)cc(N(CC(=O)NCc2ccc3c(c2)OCO3)C(=O)CCC(=O)Nc2ccccn2)c1	0.5	-2.8	0.4	49	58*
O=C(O)c1ccc(-c2ccccc2Cl)o1	.	1.7	.	.	.
Cc1c(C(=O)OCC(C)C)[nH]c2c1C(=O)CC(c1cccs1)C2 (stereo not drawn)	0.1	0.46	0.2	92*	80*
CC1(O)c2ccccc2C(=O)N1CCc1ccccc1F (stereo not drawn)	0.8	0.08	0	25	96*
CSC1=N/C(=C\c2ccccc2F)C(=O)S1	1	1.2	0.4	4	63*
Cn1c(C(=O)Nc2ccc3c(c2)OCO3)cc2c(=O)n(C)c3ccccc3c21	0.6	.	1	37	4
COc1ccc(CCn2c(=S)[nH]c3cc(C(=O)NCc4ccco4)ccc3c2=O)cc1OC	0.4	-2.8	0.6	60*	42
Cc1ccc(S(=O)(=O)NC2=NCCC2)cc1	1.1	1	0.9	-8	7
Cc1ccc(C(C)C)c(OCCn2c(=O)oc3ccccc32)c1	0.2	-0.68	0.1	82*	92*
CCOC(=O)N1CCN(c2ccccc2O)CC1	0.7	0.07	0.6	27	36
SMILES	CYP2C9 activ	PTK2B oligo ant	CYP2C19 activ	CYP2C9 inh	CYP2C19 inh
COc1cc2cc(CN(C(=O)Nc3ccccc3)C3CCCC3)c(=O)[nH]c2cc1OC	0.4	0.63	0.6	55*	42
O=C(CSc1nc(-c2ccco2)cc(C(F)(F)F)n1)Nc1ccc2c(c1)OCO2	.	-0.65	.	.	.
COc1cccc(/C=N/n2cnnc2)c1OCc1ccccc1	0.6	-0.3	0.6	44	41
CC1=C(C(=O)OC2CCCCCCC2)C(c2ccc(O)cc2)NC(=O)N1 (stereo not drawn)	0.1	0.93	0.2	92*	82*
CC(=O)N1CCCc2cc(S(=O)(=O)Nc3ccc4c(c3)OCO4)ccc21	0.1	0.64	0	87*	99*
Cc1ccc(C23CC4CC(CC(C(=O)N5CCOCC5)(C4)C2)C3)cc1	0.4	-0.96	0.2	57*	76*
